# Laboratory results reported in PubChem BioAssay AID834 (PCMD, 2007).
# About 120 (0.14%) of roughly 85,000 compounds were called active. The sample holds actives, similar compounds and a random draw of the others, so the mix is not that of the screen.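 Rule for the calls: active = inhibition above 20%; inactive = inhibition below 20%.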
# Assay: clotrimazole potentiators killing Candida biofilms, primary screen, with clotrimazole, Alamar Blue (AID 834);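 note: preformed 24 hr biofilms exposed to compound for 48 hr; 0% = biofilm without compound and 100% = blank killed by clotrimazole plus chlorhexidine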
# Conditions: C. albicans biofilm + clotrimazole, at 6 µM, hits give high values
row,SMILES,inhibition
1,N#CC1=C(SCc2ccc(C#N)cc2)N=C(N)C(c2nc(-c3ccccc3)cs2)C12CCCCC2 (centres undefined),-2.54% (inactive)
2,Cc1ccc(CN(N=Nc2nonc2N)c2nonc2N)c(C)c1,1.82% (inactive)
3,Cc1cccc2nc(CSc3nc4[nH]ncc4c(=O)n3-c3cccc(Cl)c3)cc(=O)n12,-2.14% (inactive)
4,CCOC(=O)CSc1nc2ccc(C)cc2[nH]1,4.49% (inactive)
5,C=CCOC(=O)C1=C(C)NC(SCC(=O)OCC)=C(C#N)C1c1ccc(C)cc1 (centres undefined),3.88% (inactive)
6,CN1C(=O)C(CC(N)=O)N(NC(=O)c2ccc(Cl)cc2)C1=S (centres undefined),7.03% (inactive)
7,O=C(CN1CCOCC1)Nc1ccccc1,2.89% (inactive)
8,CC(C)N1C(=S)SC(C)(C)C1n1oc(=O)n(-c2ccc(Cl)c(Cl)c2)c1=O (centres undefined),8.09% (inactive)
9,Cc1ccccc1CSCCNC(=O)c1ccc(Cl)c(S(=O)(=O)N2CCOCC2)c1,3.05% (inactive)
10,S=c1[nH]nc(-c2ccc(Cl)cc2)n1CC1CCCO1 (centres undefined),7.93% (inactive)
11,CCOc1ccc(NC(=O)N(CC(C)C)CC(C)C)cc1,-5.95% (inactive)
12,CCCOc1cc(C)c(S(=O)(=O)n2nnc3ccccc32)cc1C,2.8% (inactive)
13,CC(=O)NC1=NN(C(C)=O)C(C)(c2ccc(Cl)s2)S1 (centres undefined),6.61% (inactive)
14,CC1CCN(S(=O)(=O)c2ccc(S(=O)(=O)NCc3ccco3)cc2)CC1,6.18% (inactive)
15,Oc1ccc(-c2onc3ccc(Cl)cc23)cc1,3.22% (inactive)
16,CC(C)Oc1ccc(C(=O)NC(C)(C)CO)cc1,0.21% (inactive)
17,Cc1cccn2c(=O)c(/C=C(\C#N)S(=O)(=O)c3ccc(Cl)cc3)c(N3CCC(C(N)=O)CC3)nc12,45.2% (active)
18,CCS(=O)(=O)Nc1ccc(C2=NN(S(=O)(=O)c3ccc(F)cc3)C(c3ccco3)C2)cc1 (centres undefined),2.91% (inactive)
19,Cc1ccc(CNC(=O)COc2ccc(S(=O)(=O)NC(C)C)cc2)cc1,4.65% (inactive)
20,COCCNC(=O)Cn1cc(C(=O)c2cccs2)c2ccccc21,-3% (inactive)
21,Cc1nnc(SCC(=O)Nc2ncc3c(n2)CC(C)(C)CC3=O)s1,3.95% (inactive)
22,COc1ccc(OC)c(-n2nnnc2SCC(=O)Nc2cc(C)ccc2OC)c1,4% (inactive)

row,SMILES,inhibition
1,CCN(CC)C(=O)CN(c1cccc(OC)c1)S(=O)(=O)c1ccc(C)cc1,3.27% (inactive)
2,COc1ccc(NC(=O)Cn2c(=O)n(Cc3ccco3)c(=O)c3ccccc32)cc1,7.9% (inactive)
3,CCOC(=O)c1sc(NC(=O)CSc2nc(C)cc(C(F)(F)F)n2)c(C#N)c1C,4.2% (inactive)
4,Cc1cccc(N2CCN(C(c3ccc(N(C)C)cc3)c3nnnn3C(C)(C)C)CC2)c1C (centres undefined),4.97% (inactive)
5,CCCCNS(=O)(=O)c1ccc(S(=O)(=O)n2cnc3ccccc32)cc1,0.82% (inactive)
6,O=C(CCCn1c(SCC(=O)c2ccccc2)nc2ccccc2c1=O)NCC1CCCO1 (centres undefined),0.02% (inactive)
7,CCOc1cccc(C(=O)Nc2nnc(-c3cccs3)s2)c1,5.64% (inactive)
8,COc1ccccc1-c1nc(C#N)c(N2CCC(C(N)=O)CC2)o1,7.17% (inactive)
9,O=C1C(Cl)=C(N2CCOCC2)C(=O)N1c1ccccc1,3.34% (inactive)
10,CCC(=O)Nc1ccc(S(=O)(=O)NCC2CCCO2)cc1 (centres undefined),5.21% (inactive)
11,Cc1ccc(S(=O)(=O)N(c2cccc(C)c2)C2CCS(=O)(=O)C2)cc1 (centres undefined),11.2% (inactive)
12,Cc1ccc(C(=O)N/N=C/c2sc(=O)n(Cc3cccc(C(=O)O)c3)c2Cl)cc1,8.24% (inactive)
13,O=C(c1cccc(F)c1)N1CCC(O)(c2cccnc2)CC1,8.81% (inactive)
14,CCOC(=O)c1c(NC(=O)CSc2nnc(CNc3ccc(C)cc3C)o2)sc(C)c1C,0.89% (inactive)
15,Cc1ccc(NC(=O)N2CCC(c3nc4c(nnn4Cc4c(F)cccc4Cl)c(=O)[nH]3)CC2)cc1,5.75% (inactive)
16,Cc1ccc(S(=O)(=O)NCC(C)NS(C)(=O)=O)cc1 (centres undefined),3.23% (inactive)
17,CCOc1ccc(C(=O)NC(C(=O)NCc2ccccn2)C(C)C)cc1 (centres undefined),-4.48% (inactive)
18,COC(=O)c1ccc(CSc2nnc(NC(C)C)s2)cc1,8.02% (inactive)
19,CCc1c(O)cc2n(c1=O)-c1ccccc1C2(C)C,5.21% (inactive)
20,Cc1ccc(-c2noc(CSc3nnc(-c4ccncc4)n3-c3ccc(F)cc3)n2)cc1,5.84% (inactive)
21,CC(C)(C)C1CCc2c(sc3nc(SCC(N)=O)nc(N)c23)C1 (centres undefined),9.53% (inactive)
22,CCc1ccc(C2C(C#N)=C(N)Oc3n[nH]c(CC(=O)OC)c32)cc1 (centres undefined),8.34% (inactive)

row,SMILES,inhibition
1,O=C(NC1CCCCC1)C1CC(=O)N(CCc2ccccc2)C1 (centres undefined),5.26% (inactive)
2,CCOC(=O)C(C)n1cnc2sc(C)c(C)c2c1=O (centres undefined),9.63% (inactive)
3,O=C(c1ccccc1Oc1ccccc1)N1CCN(c2ccc(F)cc2)CC1,6.89% (inactive)
4,COC(=O)c1cccc(-n2[nH]nnc2=S)c1,-3.99% (inactive)
5,CCCc1cc(=O)[nH]c(SCC(=O)c2cc(C)n(CCC)c2C)n1,9.55% (inactive)
6,C=CCN(C(=O)Cn1ncc2c1-c1cc(C)ccc1OC2)c1ccccc1,3.48% (inactive)
7,O=C(Cc1ccccc1)Nc1c(C(=O)N2CCCCCC2)cnn1-c1ccccc1,-2.24% (inactive)
8,COc1ccc(CNCCCO)cc1OC,5.75% (inactive)
9,CCCc1nc2sc3c(c2c(=O)n1NC(=O)CCCl)CCCC3,-7.02% (inactive)
10,Cc1cccc(NC(=O)C2CC(=O)OC23CCCC3)c1 (centres undefined),-0.65% (inactive)
11,CCCCNC(=O)C1(c2ccc(OC)cc2)CCOCC1,3.55% (inactive)
12,CCN1CCN(C(=O)C2(NC(=O)Nc3cccc(F)c3)CCCCC2)CC1,-2.53% (inactive)
13,O=C1N=C(N2CCCC2)S/C1=C\c1cccc(Br)c1,2.13% (inactive)
14,COC(=O)c1ccccc1NC(=O)CN(Cc1ccc(Cl)cc1)S(C)(=O)=O,9.25% (inactive)
15,O=C(c1ccc(CN2CCOCC2)cc1)N1CCN(c2ccccc2F)CC1,3.38% (inactive)
16,CC(=O)C1=C(C)NC(C)=C(C(C)=O)C1c1cn(-c2ccccc2)nc1-c1cccs1,4.22% (inactive)
17,CC(c1ccco1)N(C(=O)COc1ccccc1[N+](=O)[O-])c1ccccn1 (centres undefined),7.57% (inactive)
18,Cc1nnc(SCc2nc3ccccc3nc2C)s1,5.78% (inactive)
19,O=C(Nc1cccc(NC(=O)c2ccco2)c1)c1cnccn1,4.07% (inactive)
20,Cc1cc(C(=O)OC(C)C(=O)Nc2cccc(S(=O)(=O)N3CCOCC3)c2)c(C)o1 (centres undefined),0.93% (inactive)
21,COc1ccc(Nc2cc(=O)oc3ccccc23)cc1,5.52% (inactive)
22,CCOc1ccc2c(c1)C(c1ccc(C)cc1)=NNC(c1ccc(C)cc1)=N2,-0.27% (inactive)

row,SMILES,inhibition
1,CC1=NN(/C(=N\c2nnc(C)s2)Nc2ccccc2)[C@H](c2ccc(C)cc2)S1,4.3% (inactive)
2,Cc1ccc(OC(=O)c2ccccc2C(=O)OCC(F)(F)C(F)F)cc1,-0.38% (inactive)
3,CCC(C)NC(=O)CCCc1ccccc1 (centres undefined),5.94% (inactive)
4,CC(C)(C)c1nc2ccccc2c(=O)n1N1C(=O)c2ccccc2C1=O,1.87% (inactive)
5,Cn1c(-c2sc3cc(C(F)(F)F)cnc3c2-c2ccccc2)n[nH]c1=S,1.53% (inactive)
6,CCOc1ccccc1NC(=O)c1cccnc1,4.81% (inactive)
7,CCCn1c(C)cc(C(=O)COC(=O)c2c(C)nn(-c3ccccc3)c2C)c1C,-1.14% (inactive)
8,COC(=O)c1sc(=S)n(-c2ccc(Cl)cc2)c1C,5.98% (inactive)
9,CCc1ccc(NC(=O)CN2C(=O)CSC2=O)cc1,5.49% (inactive)
10,Cc1c(C=O)c2ccccn2c1C(=O)c1ccncc1,-3.35% (inactive)
11,COc1ccc(Nc2ncc(C(=O)N3CCN(c4ccccc4OC)CC3)c3ccccc23)cc1,10.1% (inactive)
12,C=CCNC(=O)c1cc2nc(C3CC3)cc(C(F)F)n2n1,3.65% (inactive)
13,CCc1cccc(C)c1N(C(=O)Cn1c(CO)nc2ccccc21)C(C)COC (centres undefined),2.34% (inactive)
14,CC(=O)Nc1ccc(NC(=O)CSCc2cnn(-c3ccccc3)c2-n2cccc2)cc1,5.53% (inactive)
15,OC(COc1ccc2c(c1)CCC2)CN1CCN(c2cccc(Cl)c2)CC1 (centres undefined),3.52% (inactive)
16,Cc1cc(SCC(=O)c2ccccc2)nc(SCC(=O)c2ccccc2)n1,9.02% (inactive)
17,CC1CCCN(C(C(=O)Nc2ccc(C(C)C)cc2)c2ccc3c(c2)OCO3)C1 (centres undefined),6.31% (inactive)
18,CCN1C(=O)/C(=C2/Sc3ccc(OC)cc3N2C)SC1=Nc1ccc(C)cc1,-3.03% (inactive)
19,CCN(CC)C(=O)CSc1nnc(C2CCCCC2)o1,2.47% (inactive)
20,CC(C)(C)n1nnnc1C(c1ccc(Cl)cc1)N1CCSCC1 (centres undefined),6.98% (inactive)
21,Cc1cc(C)c(OCC(=O)N/N=C/c2ccco2)c(C)c1,-5.16% (inactive)
22,COc1ccc(CN(CC(=O)NC2CCCC2)C(=O)CCC(=O)Nc2cc(C)on2)cc1,-2.23% (inactive)

row,SMILES,inhibition
1,COc1ccc(CCN2C(=O)C3CC=C(C)CC3C2=O)cc1OC (centres undefined),1.85% (inactive)
2,Cc1noc(COc2ccccc2OCc2onc(C)c2Cl)c1Cl,-3.84% (inactive)
3,CCn1nnnc1SCC(=O)c1ccc(C)cc1C,-2.31% (inactive)
4,O=C(Nc1ccccc1-c1nnn(CC(=O)N2CCCc3ccccc32)n1)c1cccc(Cl)c1,-4.65% (inactive)
5,Cc1cccc(CCNS(=O)(=O)c2ccc(S(=O)(=O)NC3CCCC3)cc2)c1,-0.29% (inactive)
6,CCn1c(Cc2cccs2)nnc1SCC(=O)c1ccc(C)cc1,5.86% (inactive)
7,CC(C)OC(=O)c1c(NC(=O)c2ccco2)sc2c1CCCC2,4.89% (inactive)
8,COc1cc2c(cc1OC)C(C(C)C)=NC(C)(C)C2,4.82% (inactive)
9,COCCNC(=O)COc1ccccc1C,4.87% (inactive)
10,CCn1c(CC(=O)Nc2ccc(C)cc2)nnc1SCC(=O)Nc1nc(C)cs1,5.16% (inactive)
11,COCC(=O)Nc1ccc(Br)cc1,5.17% (inactive)
12,Cc1nnc(SCC(=O)NC2CCCC2)s1,1.39% (inactive)
13,COc1ccccc1C(c1nnnn1C(C)(C)C)N1CCN(Cc2ccccc2)CC1 (centres undefined),-0.02% (inactive)
14,CC/C(O)=N\S(=O)(=O)c1ccc(N=NN(C)C)cc1,3.86% (inactive)
15,COC(=O)Nc1ncc(CN2CCCCC2)s1,-1.41% (inactive)
16,CC(C)(C)c1ccc(OC2=CS(=O)(=O)c3ccccc32)cc1,1.17% (inactive)
17,CCNc1nc(NC(C)C)nc(OCCOC(=O)c2ccccc2)n1,2.57% (inactive)
18,COc1c(F)c(F)c(C(=O)O)c(Nc2ccccc2C)c1F,0.13% (inactive)
19,C=C(C)CNC(=S)/N=c1\scc(C)n1CC,1.12% (inactive)
20,O=C(COC(=O)c1n[nH]c2ccccc12)NCc1ccccc1,1.24% (inactive)
21,COc1ccccc1C(=O)N1CC2(C)CC1CC(C)(C)C2 (centres undefined),-0.87% (inactive)
